Shown are actives, neighbours in structure and some others; about 11% of the full set was active somewhere.
Pf growth 48h – Primary qHTS for delayed death inhibitors of the malarial parasite plastid, 48 hour incubation; P. falciparum luciferase growth in erythrocytes, 48 h; Potency, µM (series often up to 28.7 µM), inactives show at the highest dose activity change, negative = inhibition, hits mostly inhibitors; actives 5.9% (n = 310,000)
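A one-generation exposure of luciferase-tagged malaria parasites in RPMI 1640/Albumax erythrocyte culture, 37 C and 5% CO2. Inhibition is inferred from decreased luminescence after adding detection reagent.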
HCV inh – qHTS Assay for Inhibitors of Hepatitis C Virus (HCV) | Huh7.5.1 HCVcc-Cre infection, luciferase reporter, 44 h | Potency, µM (series often up to 41.8 µM), for inactives: at the highest dose activity change, negative = inhibition, most hits filed as inhibitors | actives 3.4% (n = 340,000)
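A cell-based infection assay in which seeded cells (1,000 per well) receive test compound after 4 h, are inoculated with HCVcc-Cre at approximately 0.5 moi, and are incubated 44 h before luminescence detection.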
AMA1-RON2 inh – qHTS for Inhibitors of AMA1-RON; Towards Development of Antimalarial Drug Lead: Primary Screen | Plasmodium falciparum AMA1 (3D7) - RON2 peptide interaction | AlphaScreen AMA1-biotinylated RON2 peptide binding | Potency, µM (top dose mostly 58.2 µM), inactives show top-dose activity change, negative = inhibition, hits mostly inhibitors | actives 0.2% (n = 360,000) | AID 720542, 2013;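 note: 0% = vehicle wells and -100% = peptide control; nearly all actives have a fitted effect of over 45% in size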
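AMA1 (3D7) with his tag at 25 nM final met compounds first, then biotinylated RON2 peptide at 25 nM; detection used donor plus acceptor beads, 10 µg/mL apiece, read by AlphaScreen after 30 min at room temperature.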
Pf growth 96h – Primary qHTS for delayed death inhibitors of the malarial parasite plastid, 96 hour incubation. P. falciparum luciferase reporter growth, 96 h. Potency, µM (highest dose often 28.7 µM), for the others: top-dose activity change, negative = inhibition, hits mostly inhibitors. actives 6.9% (n = 320,000)
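96 h incubation, 37 C, 5% CO2, of luciferase-reporter P. falciparum-infected RBCs (2% hematocrit, 0.05% parasitemia final) with test compounds; endpoint luminescence.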
The depositor's hits bear a star; u = inconclusive; x = no result given; [ ] = another dose, or the depositor's remark. Calls come from the whole dose curve; as a rule, active = well fitted curve in the direction sought with a large enough effect; inconclusive = small, poorly fitted or top-dose-only effect, or another doubt; inactive = no such curve, though single readings can be large; an effect the other way counts as inactive or inconclusive. Unless noted, % is set by controls: 0 for no effect and ±100 for the full control effect; potency is the fitted concentration of half-maximal effect.

SMILES	Pf growth 48h	HCV inh	AMA1-RON2 inh	Pf growth 96h
COc1cccc(/C=N/NC(=O)C(=O)N/N=C/c2cccc(OC)c2O)c1O	0%	-14%	u	0%
CCC(C)Nc1ccc(NC(C)CC)cc1 (stereo unspecified)	1µM*	22µM*	u	1.2µM*
Cc1ccc(-c2c(C(=O)N/N=C/c3cccnc3)nnn2-c2nonc2N)cc1	u	-17%	10%	u
O=C(O)COc1ccccc1/C=N/NC(=O)CSc1nc2ccccc2n1Cc1ccc(Cl)cc1	15µM*	5%	6%	u
C#C[C@]1(O)CC[C@H]2[C@@H]3CCC4=Cc5nc6nc7ccccc7n6cc5C[C@]4(C)[C@H]3CC[C@@]21C	3.7µM*	u	31%	5.2µM*
CCOC(=O)c1[nH]c(C)c(C(=O)NC2CCCCCC2)c1C	10%	2%	10%	9.3µM*
COc1cccc(Nc2nc(-c3ccccc3O)nc3ccccc23)c1	x	u	0%	19%
COc1ccc(CNc2nc3nc(C)cc(C)n3n2)cc1	44%	0%	-3%	40%
COc1cc2c(cc1OC)CN(C(=O)CCNC(=O)c1ccccc1Cl)CC2	x	8%	-3%	x
Cc1ccc(OCCn2c(=O)n(C)c3ccccc32)cc1	66%	11µM*	-4%	364%
Cc1ccccc1C(=O)Nc1nnc(-c2ccco2)s1	426%	11µM*	0%	3%
Cn1ncc(N=Cc2c(O)ccc3ccccc23)c1C(=O)N1CCOCC1	x	7%	49%	x
CCC[n+]1c2ccccc2cc2ccccc21	x	u	-3%	u
Cc1cc(Cl)ccc1OC(C)C(=O)Nc1ccc(S(=O)(=O)N2CCOCC2)cc1 (stereo unspecified)	x	11µM*	-1%	x
CC1=C/C(=N\NC(=S)Nc2cccnc2)CC(C)(C)C1	u	-14%	14%	2.9µM*
COc1ccc(CCC(=O)O)c(O)c1	0%	13%	-19%	-1%
Cc1ccc(-c2nnc(N3CCCCC3)c3ccccc23)cc1S(=O)(=O)NCC1CCCO1 (stereo unspecified)	4.7µM*	u	-9%	x
COc1ccc(C2=NN(CN3C(=O)C(=O)c4ccccc43)C(c3ccc(Br)cc3)C2)cc1 (stereo unspecified)	x	10µM*	-7%	11%
CC(=O)Nc1cccn(Cc2c(Cl)cccc2Cl)c1=O	4%	-10%	0%	u
COc1ccc(-c2csc(NC(=O)CCNC(=O)c3ccco3)n2)cc1	x	x	0%	x
Cc1ccc(S(=O)(=O)N2CCOCC2)cc1C(=O)OC(C)C(=O)c1ccccc1 (stereo unspecified)	u	3.5µM*	3%	0%
O=C1c2ccccc2C(=O)N1CCc1nc2ccccc2c(=O)n1-c1ccccn1	13%	18%	8%	u
CC[N+](CC)(CC#Cc1ccccc1)CC#Cc1ccccc1	1.5µM*	-6%	-12%	u
O=C1CC(c2ccccc2)c2cc(O)ccc2O1 (stereo unspecified)	-14%	-1%	-3%	10µM*
CCOC(=O)c1cnc2c(-c3ccccc3OC)c(C)nn2c1C	-1%	5%	10%	45%
SMILES	Pf growth 48h	HCV inh	AMA1-RON2 inh	Pf growth 96h
CC1CCC(NC(=O)CCN2C(=O)C3C4C=CC(C4)C3C2=O)CC1 (stereo unspecified)	10%	10%	2%	48%
CCCC(c1nnnn1CS(=O)(=O)c1ccc(C)cc1)N1CCN(C2CCCC2)CC1 (stereo unspecified)	u	u	-6%	7%
CCn1c(=NC(=O)C2COc3ccccc3O2)sc2c(OC)ccc(OC)c21 (stereo unspecified)	-22%	11µM*	-4%	-13%
Cc1ccc2c(c1)c(N=O)c(O)n2Cc1ccc(Cl)cc1	12µM*	-6%	-30%	-34%
O=C(Nc1ccc(F)cc1)C(c1ccnc2ccccc12)N1CCN(c2cccc(C(F)(F)F)n2)CC1 (stereo unspecified)	x	x	0%	x
COc1ccccc1-c1nnc(NC(=O)CSc2nncn2C)s1	155%	-11%	12%	0%
Cc1ccc(-n2ccnc2SCC(=O)N(CC(C)C)C2CCS(=O)(=O)C2)c(C)c1 (stereo unspecified)	u	0%	-12%	4.1µM*
C#CCOCCOCCOCCNc1nc(N2CCN(C(=O)CCCCCCCCCCNC(=O)[C@H](CCCCN)n3cc(CCCC(=O)O)nn3)CC2)nc(N2CCN(C(=O)CCCCCCCCCCNC(=O)[C@H](CCCN=C(N)N)n3cc(C[C@@H](C)CC)nn3)CC2)n1	10µM*	u	-22%	13µM*

Screening results: PubChem BioAssay, National Center for Advancing Translational Sciences (NCATS)
